An excerpt weighted towards active compounds, which were near 12% of everything screened.
Sfp inh – inhibitors of Bacillus subtilis Sfp phosphopantetheinyl transferase. AID 1490. Biochemical Sfp PPTase activity, qHTS. 3.5% of 310,000 active. Potency, µM, for inactives: largest response in the series, negative = inhibition, actives largely listed as inhibitors;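 also: the enzyme is Sfp with the accession as filed and its product quenches rhodamine fluorescence; 0% = enzyme reaction without inhibitor and -100% = no enzyme wells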
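After 15 min at room temperature with compound, 15 nM Sfp received 5 uM rhodamine-CoA plus 12.5 uM BHQ-2-ybbR (50 mM Hepes pH 7.6, 10 mM MgCl2). Rate came from the fluorescence difference over 30 min, ex 525/em 598 nm.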
TDP1 block – TDP1 (human) enzyme inhibition | Q9NUW8 | recombinant TDP1, AlphaScreen DNA substrate cleavage | Potency, µM (doses to about 130 µM), for inactives: at the highest dose activity change, negative = inhibition, most hits filed as inhibitors | 0.28% of 350,000 active | AID 485290; also: % is scaled to controls: 0 for no effect and ±100 for the full control effect; nearly all actives have a fitted effect of over 40% in size
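Here, a 5' biotin and 3' phosphotyrosine-FITC DNA oligonucleotide reports Tdp1 activity: intact substrate bridges AlphaScreen beads, while cleavage leaves a 3' phosphate and drops signal. All incubations at room temperature.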
HP1b binding inh – blocks HP1-beta chromodomain binding to methylated histone tails | P83916 | AlphaScreen HP1-beta / biotin-H3K9me3 peptide binding | Potency, µM (top dose mostly 114 µM), without a hit: top-dose activity change, negative = inhibition, hits mostly inhibitors | 0.56% of 390,000 active | AID 540317; also: nearly all actives have a fitted effect of over 70% in size
Target sequence (P83916 whole entry, looked up): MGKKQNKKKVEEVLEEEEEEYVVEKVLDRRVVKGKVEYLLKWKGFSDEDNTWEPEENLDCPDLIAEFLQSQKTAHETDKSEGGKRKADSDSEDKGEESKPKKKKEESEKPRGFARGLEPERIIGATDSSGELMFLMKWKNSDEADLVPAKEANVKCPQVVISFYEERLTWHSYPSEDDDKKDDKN
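HP1-beta protein (50 nM final) preincubated 30 min at room temperature with biotinylated H3(1-18)K9me3 peptide (50 nM) in PBS pH 7.4, 0.01% Tween-20, then compound added for 30 min. AlphaScreen streptavidin donor/nickel chelate acceptor beads (10 ug/mL final), 30 min dark, luminescence read.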
BAZ2B inh – blocks human BAZ2B; Q9UIF8; AlphaScreen BAZ2B-H3K14Ac peptide displacement; Potency, µM (doses to about 114 µM), inactives show at the highest dose activity change, negative = inhibition, usual class: inhibitors; 4.4% of 360,000 active; also: % is scaled to controls: 0 for no effect and ±100 for the full control effect; nearly all actives have a fitted effect of over 60% in size
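Protein-peptide AlphaScreen: BAZ2B 50 nM, b-H3K14Ac 50 nM, 1x PBS pH 7.4 + 0.01% Tween-20. Preincubation 30 min RT; cpd 30 min RT (top 110 uM); beads 20 min RT, light-protected.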
JMJD2A Tudor – inhibitors of human JMJD2A Tudor domain | 4.4% of 390,000 active | O75164 | Potency, µM (top dose mostly 114 µM), for the others: at the highest dose activity change, negative = inhibition, usual class: inhibitors | AlphaScreen JMJD2A-Tudor / H3K4me3 peptide binding; also: % is scaled to controls: 0 for no effect and ±100 for the full control effect; nearly all actives have a fitted effect of over 50% in size
G9a block – inhibitors of human histone lysine methyltransferase G9a | Q96KQ7 | G9a H3K9 monomethylation, AlphaScreen, 2 h | Potency, µM (series often up to 102 µM), inactives show at the highest dose activity, negative = inhibition, actives largely listed as inhibitors | 8.8% of 350,000 active; also: % is scaled to controls: 0 for no effect and ±100 for the full control effect; nearly all actives have a fitted effect of over 75% in size
Target sequence (Q96KQ7 913-1193 limits assumed): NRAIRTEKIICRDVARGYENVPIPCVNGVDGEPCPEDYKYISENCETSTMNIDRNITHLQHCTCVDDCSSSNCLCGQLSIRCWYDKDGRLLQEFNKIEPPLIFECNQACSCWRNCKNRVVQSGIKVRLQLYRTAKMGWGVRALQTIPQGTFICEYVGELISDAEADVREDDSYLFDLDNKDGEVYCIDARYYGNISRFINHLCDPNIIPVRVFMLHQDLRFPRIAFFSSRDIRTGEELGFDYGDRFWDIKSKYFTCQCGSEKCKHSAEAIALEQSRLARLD
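AlphaScreen detection with an anti-monomethyl H3K9 antibody quantified product after a 2 h room-temperature reaction containing 500 nM biotinylated H3K9 peptide, 20 µM SAM and 20 nM enzyme, which had been preincubated 15 min with compound.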
* hit, by the source's call; ? = inconclusive; · = no result given; [ ] = another dose, or the depositor's remark. Calls follow the shape of the dose curve; as a rule, active = well fitted curve in the direction sought with a large enough effect; inconclusive = small, poorly fitted or top-dose-only effect, or another doubt; inactive = no such curve, though single readings can be large; an effect the other way counts as inactive or inconclusive. Potency is read from the fitted curve at half-maximal effect.

SMILES	Sfp inh	TDP1 block	HP1b binding inh	BAZ2B inh	JMJD2A Tudor	G9a block
Cc1cc(C(C)(C)C)ccc1NC(=O)CC(C)(C)CC(=O)O	-8.4%	·	34.6%	14.8%	-10.3%	37.9%[59 µM]
Cc1cccc(CN2CCc3c([nH]c4ccccc34)C2)c1	-8.9%	·	44.7µM*	50.1µM*	20µM*	44.7µM*
CCOC(=O)C1CCN(C(=O)CCc2ccc(S(=O)(=O)NCC(C)C)cc2)CC1	18.0%	·	33.9%	0.3%	3.3%	39.1%
CN1/C(=C/C(=O)C2CC2)C(C)(C)c2ccccc21	10.9%	-1.3%	39.9%	-1.0%	-23.5%	0.8%
Cc1cc2n(n1)SC(Nc1ccc(F)c(Cl)c1)N2 (stereo unspecified)	?	0.0%	-28.3%	-4.2%	?	1.41µM*
CCOc1cc(C2C(C(=O)c3ccc(C)o3)=C(O)C(=O)N2CCc2ccccc2)ccc1O (stereo unspecified)	0.5%	5.3%	14.9%	?	?	44.7µM*
COc1ccc(C)cc1NC(=O)Cn1cc(S(=O)(=O)Cc2ccccc2Cl)c2ccccc21	·	6.2%	6.1%	-10.0%	-16.2%	-24.8%[59 µM]
CN(C)c1ccc(-c2nc(-c3ccco3)no2)cc1[N+](=O)[O-]	·	5.7%	30.7%	-16.0%	-11.9%	7.0%[59 µM]
CN1CCN(C(=O)C2CCCCC2)CC1	4.5%	3.7%	·	·	·	-37.7%[12.7 µM]
COc1cccc(CS(=O)(=O)c2nnnn2CC(C)C)c1	3.2%	6.9%	·	·	·	·
COc1ccc(CCNC(=O)c2cnn(-c3ccc(F)cc3)c2C2CCN(C(=O)OC(C)(C)C)CC2)c(OC)c1	·	3.2%	0.8%	-5.5%[57.1 µM]	?	-44.1%[59 µM]
N#CN(Cc1ccccc1)Cc1ccccc1	3.5%	5.1%	32.0%	8.6%	17.9%	43.4%
O=C(NC(=S)Nc1ccc2c(c1)OCCO2)c1ccccc1F	-11.2%	-3.7%	28.1%	-34.2%	-26.9%	31.6µM*
CN(C)c1ccc2cc(S(=O)(=O)O)cc(O)c2c1	·	·	?	·	50.1µM*	·
CC(C)CC(=O)N/C(N)=N/c1nc2ccccc2o1	19.6%	3.5%	44.7%	-0.2%	-6.9%	21.6%
NC(=S)Nc1cccc2[nH]ccc12	0.1%	1.3%	28.5%	-20.6%	-4.1%	-30.1%
Cc1ccc(S(=O)(=O)c2nc(-c3ccco3)oc2SC(C)C)cc1	-1.6%	7.7%	14.3%	-13.8%	-15.7%	44.7µM*
O=C(NCc1ccccc1Cl)c1cnc2n(c1=O)CCS2	?	-2.0%	37.7%	-14.4%	-11.3%	56.2µM*
O=C(NCc1cccnc1)c1cnc2n(c1=O)CCS2	3.9%	5.0%	16.2%	9.1%	-8.2%	-10.8%[59 µM]
COc1ccc(NC(=S)N(CCc2c(C)[nH]c3ccccc23)Cc2cccnc2)cc1	1.6%	7.9%	-15.6%	35.5µM*	?	70.8µM*
COc1ccc(Nc2ccc(S(=O)(=O)N3CCCCC3)cc2[N+](=O)[O-])cc1Cl	8.3%	·	?	8.91µM*	5.62µM*	7.08µM*
Cc1oc2c(c(C)cc3oc(=O)c(CC(=O)NCCc4ccccc4F)c(C)c32)c1C	·	0.0%	35.0%	-0.9%	-9.1%	2.8%[59 µM]
COc1ccccc1CN1[C@@H](CC(C)=O)c2cc(C(F)(F)F)ccc2S1(=O)=O	·	·	38.0%	·	-9.3%	·
Cc1cc(C(=O)CSc2nc3ccc(Cl)cc3[nH]2)c(C)n1CC1CCCO1 (stereo unspecified)	-1.2%	10.1%	-24.2%	?	?	44.7µM*
COc1ccc(OC)c(NC(=O)N2CCCc3ccccc32)c1	15.2%	5.6%[56.1 µM]	9.4%	?	-33.1%	·
SMILES	Sfp inh	TDP1 block	HP1b binding inh	BAZ2B inh	JMJD2A Tudor	G9a block
Cc1c(Cc2ccccc2)sc(N)c1C(N)=O	39.8µM*	3.3%	·	-29.3%	·	2µM*
O=C(c1ccncc1)N1CCC[C@@]2(CCN(Cc3ccccc3)C2)C1	-3.7%	·	·	·	·	4.3%[12.7 µM]
CC1CCN(c2nc3ccc(C(=O)N4CCN(Cc5ccccc5)CC4)cc3s2)CC1	-7.6%	5.2%	2.3%	-9.0%	?	70.8µM*
O=C1CCCN2N=C(SCC(=O)Nc3cccc(C(F)(F)F)c3)SC2=N1	16.6%	7.5%[0.0935 µM]	4.7%	2.6%	-7.7%	35.1%
CN(C)S(=O)(=O)c1ccc(N2CCCC2)c(C(=O)OCC(=O)N2CCN(c3ccccc3)CC2)c1	·	·	1.0%	9.0%	-18.2%	-11.0%[59 µM]
Cc1ccc(S(=O)(=O)n2nc(C)c(S(=O)(=O)N3CCOCC3)c2C)cc1	10.1%	2.6%	47.5%	?	?	35.5µM*
O=C(Nc1ccc(F)cc1)c1oc2ccccc2c1NC(=O)C1CCCCC1	·	-3.8%	46.5%	-11.3%	-8.3%	-32.8%[59 µM]
C[C@]12CCC[C@H](O1)c1c(cc3c(c1O)C(=O)c1c(O)cc(O)cc1C3=O)O2	·	·	?	·	35.5µM*	·
COc1ccc2oc(=O)cc(CN3CCN(C(=O)c4ccccc4)CC3)c2c1	·	2.3%	14.9%	-3.9%	-4.4%	?
O=C(CCCCn1c(=O)[nH]c2ccsc2c1=O)NCc1ccc2c(c1)OCO2	15.7%	0.0%	38.5%	10.7%	0.0%	24.3%
CCN1CCN(c2ccc(NC(=O)c3cc(S(=O)(=O)N4CCCC4)ccc3Cl)cc2)CC1	·	3.5%	7.2%	-34.1%	?	?
OC(c1ccccc1)(c1ccccc1)C1CCN(C(=S)NC2CCCC2)CC1	16.3%	0.0%	-6.4%[57 µM]	-31.7%	-22.1%	39.8µM*
COC(=O)c1ccc(C2C(C(=O)c3cc4ccccc4o3)=C(O)C(=O)N2CCN2CCOCC2)cc1 (stereo unspecified)	13.7%	4.3%	32.3%	-16.3%	0.0%	?
COc1ccccc1/C=C/C=N/n1c(-c2ccncc2)n[nH]c1=S	1.9%	-1.2%	-16.4%	?	10µM*	1.26µM*
O=c1c2cc(N3CCOCC3)ccc2[nH]c(=S)n1CCc1ccccc1	16.5%	-2.7%	39.8%	4.3%	12.7%	-9.4%
Cc1n[nH]c(C)c1CS(=O)(=O)c1ccccc1	-4.1%	2.5%	23.2%	3.5%	3.1%	3.5%
CCCCNc1nc(C)c(C(C)=O)cc1C#N	12.9%	-2.7%	0.5%	-25.3%	-5.6%	1.4%
Cc1nn2c(=O)cc(COC(=O)c3cccc(NC(=O)c4ccc(F)cc4)c3)nc2s1	·	3.8%	22.6%	1.1%	-17.9%	1.2%[59 µM]

High-throughput results deposited in PubChem by National Center for Advancing Translational Sciences (NCATS).
